Source: PubChem BioAssay (EPA / NIEHS)
Inconclusive results are not listed. The source made the active and inactive calls. Rule for the calls: active = hit-call score of the fitted dose curve at least 0.9, where 1 is the maximum; inconclusive = response in the unintended direction; inactive = score below 0.9.

assay: ACEA_ER_AUC_viability: ACEA Biosciences xCELLigence Real-Time Cell Analysis on Estrogen Receptor Agonism for Viability (AID 2283782);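 note: hit means loss of impedance signal meaning reduced cell growth or viability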
Outline: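 Viability endpoint: reduced impedance area under the curve relative to DMSO, recorded by real-time electrode sensing over ~80 h of continuous exposure. Duplicate plates of T47D in hormone-depleted medium; eight concentrations, 1:4 dilutions, 100 uM maximum.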

| SMILES | outcome | AC50 |
| --- | --- | --- |
| CCCCC1CCCCC(=O)O1 (stereo not drawn) | inactive |  |
| O=S(=O)(O)CCCN1CCOCC1 |  | 36.6 µM (active) |
| CC(C)OB(OC(C)C)OC(C)C | inactive |  |
| CCCC1CCOC(C)S1 (stereo not drawn) | inactive |  |
| CC/C=C\CCOC(C)OCC (stereo not drawn) | inactive |  |
| CC(=O)c1ccc(C)cc1 | inactive |  |
| CCOC(=O)CCCCCCCCC(=O)OCC | inactive |  |
| CC1=CC(O)CC(C)(C)C1 (stereo not drawn) |  | 71.8 µM (active) |
| C[Si]1(C)N[Si](C)(C)N[Si](C)(C)N1 | inactive |  |
| CC(CO)(CO)[N+](=O)[O-] | inactive |  |
| CC(CO)c1ccccc1 (stereo not drawn) | inactive |  |
| CC1(C)CC(=O)CC(C)(C)N1 | inactive |  |
| CC(C)CCCC(C)(C)O | inactive |  |
| CC1(C)[C@H](C=C(Cl)Cl)[C@H]1C(=O)OCc1cccc(Oc2ccccc2)c1 |  | 12.5 µM (active) |
| CC(C)=CCCC(C)=CC(=O)O | inactive |  |
| CC(=O)CC(C)(C)C1CCCCC1 | inactive |  |
| C=CCOCC(O)CO (stereo not drawn) | inactive |  |
| CN(C)CCC=C1c2ccccc2CCc2ccccc21 |  | 26.2 µM (active) |
| NC(N)=NC(N)=NCCc1ccccc1 | inactive |  |

| SMILES | outcome | AC50 |
| --- | --- | --- |
| O=C(O)c1cccc(Cl)n1 | inactive |  |
| O=C(O)C(F)(F)OC(F)(F)C(F)(F)OC(F)(F)C(F)(F)C(F)(F)C(F)(F)F | inactive |  |
| O=C1OCc2ccccc21 | inactive |  |
| Cc1cc(O)c(C)c(C)c1O |  | 76.1 µM (active) |
| C=CCOC(=O)/C=C\C(=O)OCC=C |  | 94.9 µM (active) |
| CC(=O)CCC=C(C)CCC=C(C)C |  | 63.6 µM (active) |
| NNC(=O)OCc1ccccc1 | inactive |  |
| CCCCCCCC1CCCC1=O (stereo not drawn) | inactive |  |
| c1ccc(Sc2ccccc2)cc1 |  | 83.4 µM (active) |
| OCCN1CCOCC1 | inactive |  |
| O=S1(=O)CC=CC1 | inactive |  |
| NC(=O)NC(N)=O | inactive |  |
| CCCCCCCCCCCCCC(=O)OCC |  | 50 µM (active) |
| CN(C)c1ccc(C=O)cc1 | inactive |  |
| COc1ccc(C(C)=O)cc1 | inactive |  |
| CCO[Si](CCC#N)(OCC)OCC | inactive |  |
| CCCC1CCC(=O)CC1 | inactive |  |
| CC(=O)c1cccnc1 | inactive |  |
| CCCCCc1cccc(=O)o1 | inactive |  |
